# Source: PubChem BioAssay
# The entries come from a sample that favours hits as a whole.
# CBX7 AlphaScr – CBX7 chromodomain binding inhibitors, primary screen, biochemical, AlphaScreen. Chromobox protein homolog 7 (Homo sapiens), O95931. AlphaScreen His6-CBX7 / biotin-H3K27me3 peptide binding; stronger effect = lower value. normalised signal (fraction of DMSO) (test concentration not listed). 66,000 tested, 1.1% active. AID 1224903, 2016; in the data active = normalised signal below about 0.5
# Target sequence (O95931 whole entry, looked up): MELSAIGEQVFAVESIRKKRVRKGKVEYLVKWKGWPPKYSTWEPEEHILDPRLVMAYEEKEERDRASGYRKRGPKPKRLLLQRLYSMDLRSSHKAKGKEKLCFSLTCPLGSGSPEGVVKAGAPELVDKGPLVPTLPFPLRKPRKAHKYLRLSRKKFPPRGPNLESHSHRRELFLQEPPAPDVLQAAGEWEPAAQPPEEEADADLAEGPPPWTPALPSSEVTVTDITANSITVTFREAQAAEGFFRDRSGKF
# An asterisk follows results filed as active.
SMILES,CBX7 AlphaScr
Fc1ccc(-c2[nH]c(-c3cccs3)nc2-c2ccccc2)cc1,0.89
COC(=O)c1c[nH]n2c(NC3CCCC3)c(-c3ccc(F)cc3)nc12,0.282*
CCc1ccc(NC(=O)[C@H](CC(C)C)N2Cc3ccccc3C2=O)cc1,1.06
COc1ccc(CNCCC(c2ccccc2)c2ccc3c(c2)OCO3)cc1 (stereo unspecified),0.896
CCOc1ccc(C(=O)Nc2ccc(NC(=O)c3ccccc3)c(C)c2)cc1Br,1.17
COc1ccc(CN2C(=O)c3cccnc3C2Nc2ccc(OC)c(Cl)c2)cc1 (stereo unspecified),0.157*
Cc1cccc(-c2nc(Nc3ccc(Br)cc3C)c3ccccc3n2)c1,1.1
c1cncc(-c2nc3ccccn3c2Nc2ccc3c(c2)OCCO3)c1,0.896
CCCCN(CCCC)S(=O)(=O)c1ccc(C(=O)Nc2nc(-c3ccccn3)cs2)cc1,0.933
CS(=O)(=O)Nc1ccc(Cl)c2cccnc12,0.00263*
Cc1ccc2cc(CCNC(=O)c3c(F)cccc3Cl)c(=O)[nH]c2c1,1.03
CCCCN(CC)S(=O)(=O)c1ccc(C(=O)Nc2nc(-c3ccncc3)cs2)cc1,1.02
COC(=O)c1c[nH]n2c(=O)c(Cc3ccc(C)cc3)c(C)nc12,1.18
CCc1nc(C)ccc1OCC(=O)NCCCN(C)C,0.475*
COc1cc(OC)cc(-c2nc(-c3ccccc3)c(-c3ccc(Cl)cc3)[nH]2)c1,0.556
Cc1nc2cc(NCc3ccc(C(C)C)cc3)ccc2n1C,0.7
CCC(C)NC(=O)C1c2ccccc2C(=O)N1Cc1ccc(OC)cc1 (stereo unspecified),1.06
CC1CCN(S(=O)(=O)c2ccc(C(=O)Nc3nc(-c4ccccn4)cs3)cc2)CC1,0.962
COc1ccccc1C(CCNCc1ccc(OC(C)C)cc1)c1ccc2c(c1)OCO2 (stereo unspecified),0.169*
Cc1onc(-c2c(F)cccc2Cl)c1C(=O)Nc1ccccc1,1
CC(=O)N1CCc2cc(S(=O)(=O)N(CC(C)C)CC(C)C)ccc21,1.01
C1=CC2=C(CO1)OCc1c2[nH]c2ccc3ccccc3c12,0.433*
CCOC(=O)c1sc2nc(C)nc(NC(C)CC)c2c1C (stereo unspecified),1.07
CC1CCCN(CCCNC(=O)CN2N=C(c3ccccc3)CCC2=O)C1 (stereo unspecified),1.07
Cc1ccc2nsnc2c1NC(=O)c1ncn[nH]1,0.452*
SMILES,CBX7 AlphaScr
COc1ccccc1CNC(=O)c1ccc2c(c1)ncn2-c1ccc(C)c(Cl)c1,0.859
COc1ccccc1C(=O)Nc1c2c(nc3c1CCC3)CCCC2,0.948
CCC(=C(c1ccc(OC)cc1)c1ccc(OC)cc1)c1cn(CC(O)CN2CCCC2)c2ccccc12 (stereo unspecified),0.26*
COc1ccc(S(=O)(=O)N2CCN(c3ccc4nncn4n3)CC2)cc1,1.06
CC1CCc2c(sc(NC(=O)c3ccccc3)c2C(=O)N2CCOCC2)C1 (stereo unspecified),1.09
N#Cc1nc(COc2ccc(F)cc2)oc1N1CCC(C(N)=O)CC1,0.986
Cc1ccc(-c2nn(C)c(=O)c3ccccc23)cc1CNC(=O)c1ccccc1Cl,1
CC(NC(=O)c1ccccc1F)C(c1cccs1)N1CCN(c2ccc(F)cc2)CC1 (stereo unspecified),0.897
CCCN1CCN(CCCNC(=O)COc2ccc3c(c2)C(=O)CC(C)(C)O3)CC1,0.523
COc1ccc(CC(=O)Nc2cc(OC)c(Cl)cc2OC)cc1,1.01
Cc1ccn2c(NC3CCCCC3)c(-c3ccccn3)nc2c1,0.46*
Cc1ccc(-c2nc3ccccn3c2Nc2ccc3c(c2)OCCO3)cc1,0.998
Cc1ccc(Cl)c(OCC(O)Cn2cnc3cc(C)c(C)cc32)c1 (stereo unspecified),0.718
O=C(Nc1cccc(-c2nc3ncccc3o2)c1)c1ccccc1F,1.19
CSc1nnc(Cc2cc(=O)[nH]c(=O)[nH]2)n1-c1ccc(F)cc1,1.04
Cc1cc(NC2c3ccccc3C(=O)N2Cc2ccccc2)ccc1Br (stereo unspecified),0.647
NC(=O)C1CCN(CC(=O)Nc2c3c(nc4ccccc24)CCC3)CC1,1.35
O=C(NCc1ccccc1)c1cccc2c3c([nH]c12)C(C(=O)O)CCC3 (stereo unspecified),0.579
COC(=O)c1c[nH]n2c(NC3CCCCC3)c(-c3ccc(C)cc3)nc12,0.823
O=C(NCCC1=CCCCC1)c1ccc2c(c1)C(=O)N(c1ccccn1)C2=O,1
COc1ccc(OC)c(NC(=O)c2c(NCc3sccc3C)sc3c2CCCC3)c1,0.493*
Cc1ccc(CNC(=O)CN2C(=O)CC(C)(C)Sc3ccccc32)cc1,1
COc1ccc(CNc2sc3c(c2C(=O)Nc2ccc(OC)cc2OC)CCC3)cc1,0.832
Clc1ccc(-c2nc3ccccn3c2Nc2ccc3c(c2)OCCO3)cc1,0.613
Cc1cc(Nc2ccc3[nH]c(=O)[nH]c3c2)n2c(nc3ccccc32)c1C#N,1.06
Cc1cccc(CN2CCC(CNC(=O)Cc3c(C(=O)O)[nH]c4ccc(Cl)cc34)CC2)c1,0.975
